Shown are actives, neighbours in structure and some others; about 2.6% of the full set was active somewhere.
MLLE-PAM2 inh – blocks PAM2 peptide binding to the PABP1 MLLE domain; P11940; AID 588489; 360,000 compounds, 0.36% hits; inhibition, % at 20 µM; GST-MLLE / FITC-PAM2 fluorescence polarization; in the data active means inhibition above about 35%, passing the limit was not always enough;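 further: plate controls were DMSO wells with GST-MLLE for no effect and wells lacking GST-MLLE protein for full effect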
Target sequence (P11940 whole entry, looked up, the tested form may be a part): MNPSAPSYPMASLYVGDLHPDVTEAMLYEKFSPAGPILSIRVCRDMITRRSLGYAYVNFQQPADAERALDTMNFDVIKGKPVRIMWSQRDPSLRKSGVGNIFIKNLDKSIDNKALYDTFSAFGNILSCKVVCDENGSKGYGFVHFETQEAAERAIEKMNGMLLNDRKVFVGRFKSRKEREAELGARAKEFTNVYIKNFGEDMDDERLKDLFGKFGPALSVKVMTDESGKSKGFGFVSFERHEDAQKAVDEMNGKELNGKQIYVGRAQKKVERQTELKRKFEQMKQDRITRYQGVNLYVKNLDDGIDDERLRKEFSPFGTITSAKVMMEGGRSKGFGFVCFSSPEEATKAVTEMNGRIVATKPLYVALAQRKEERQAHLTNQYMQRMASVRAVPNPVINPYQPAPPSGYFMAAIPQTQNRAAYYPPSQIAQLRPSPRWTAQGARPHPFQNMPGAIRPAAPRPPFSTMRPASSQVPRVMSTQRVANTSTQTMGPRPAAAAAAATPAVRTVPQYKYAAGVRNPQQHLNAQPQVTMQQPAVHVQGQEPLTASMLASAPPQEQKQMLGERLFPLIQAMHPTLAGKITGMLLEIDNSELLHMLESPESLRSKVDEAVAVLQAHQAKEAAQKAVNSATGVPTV
CRFR2-BP antag – antagonists of CRF-binding protein/CRF-R2 receptor complex. 350,000 compounds, 0.59% hits. inhibition, % at 11.8 µM. HEK293 CRF-R2/CRF-BP, CRF-induced calcium fluorescence. AID 588475;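 active means inhibition of the ligand-induced calcium signal above about 50% at the single tested concentration, limit read from the data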
eIF4H FP inh – inhibitors of RNA binding by human eIF4H. Q15056. eIF4H fluorescence polarization binding assay. inhibition, % at 35 µM. 290,000 compounds, 0.94% hits. AID 2012;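 further: calls also rest on retests at 20 µM and on dose response follow-up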
PHOSPHO1 block – PHOSPHO1 (human) inhibition. recombinant PHOSPHO1, absorbance phosphatase assay. inhibition, % at 13.3 µM. 290,000 compounds, 1.1% hits. AID 1565; in the data active means inhibition above about 60%
PABP polyA inh – PABP-poly(A) binding inhibition; P11940; 290,000 compounds, 1% hits; PABP-poly(A) RNA binding, fluorescence polarization; inhibition, % at 35 µM;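 further: calls also rest on retests at 20 µM and on dose response follow-up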
* hit, by the source's call; ? = inconclusive; / = no result shown; + = active, no number. Unless noted, how the calls were made is not given here.

SMILES | MLLE-PAM2 inh | CRFR2-BP antag | eIF4H FP inh | PHOSPHO1 block | PABP polyA inh
O=C(c1coc(=O)c(Br)c1)N1CCC(C(O)(c2ccccc2)c2ccccc2)CC1 | -22 | -12 | 6 | 6 | 6
Cc1ccccc1NNC(=O)C(=O)NNc1ccccc1C | 10 | 1 | -3 | 68* | 2
Cc1cccc(C)c1NC(=O)c1sccc1SCc1cccc(C(F)(F)F)c1 | 15 | 71* | 2 | -40 | -4
COc1ccc(NC(=O)c2nn(C34CC5CC(CC(C5)C3)C4)cc2[N+](=O)[O-])cc1 | 8 | -3 | 12* | -4 | 57*
Cc1ccc(S(=O)(=O)n2cccc2/C=C/[N+](=O)[O-])cc1 | -16 | -23 | / | / | /
C/C(=N\NC(=O)COc1cccc(Cl)c1)c1ccc2c(c1)OCCO2 | -8 | 18 | + | 2 | 116
CC(C)(C)OC(=O)NC(Cc1ccccc1)C(=O)N1CCC(C(=O)NCC(=O)Nc2ccc(F)cc2)CC1 (stereo not drawn) | 38* | 67* | ? | 49 | ?
O=C(CN1C(=O)NC2(CCCC2)C1=O)c1ccc(Cl)s1 | -8 | 54* | / | / | /
CNc1cc(-c2cnn(CC(C)C)c2)ncn1 | -1 | / | / | / | /
CCNC(=O)C1(C)CCN(C(=O)c2cccs2)C1 (stereo not drawn) | -3 | / | / | / | /
COc1ccc(C(=O)C(C)OC(=O)C2CC3CCCC(C2)C3=O)cc1 (stereo not drawn) | 0 | 1 | / | / | /
Cc1ccc(NC(=O)CCC(=O)c2cccs2)c(Br)c1 | -12 | 8 | -7 | -87 | -4
CCOc1ccc(-c2csc(/C(C#N)=C\c3ccc(O)c([N+](=O)[O-])c3)n2)cc1 | -25 | 35 | 58* | -13 | 0
Cn1c(=O)n(C)c2cc([N+](=O)[O-])c(N3CCN(C(=O)c4ccc(F)cc4)CC3)cc21 | -1 | 16 | -4 | 60* | 8
CCOc1ccc(Nc2nc(Cc3nnc(SCC(=O)NC4CCCCC4)n3C)cs2)cc1 | -18 | -12 | -4 | 15 | -23
N#Cc1ccsc1NC(=O)c1ccc(Cl)c([N+](=O)[O-])c1 | 7 | 72* | -4 | -4 | 8
CC(C)(C)S(=O)N1Cc2cc(C(=O)NCc3ccc(Oc4ccccc4)cc3)nc(-c3cccc(-c4cc5ccccc5o4)c3)c2[C@@H]1CCO (stereo partly drawn) | -24 | / | / | / | /
COc1ccccc1C(=O)COC(=O)c1c(-c2ccccc2)noc1C | -13 | 50* | / | / | /
O=S(=O)(c1cccs1)N1CN(C2CCCCC2)c2nc3ccccc3nc21 | 9 | 15 | -10 | -5 | 4
CCCC12CN(C(=O)c3ccc([N+](=O)[O-])cc3)CC(C)(CN(C(=O)c3ccc([N+](=O)[O-])cc3)C1)C2=O | -2 | 126* | -7 | 23 | -6
CCOC(=O)c1c(-c2ccc(C)o2)csc1NC(=O)CSc1nncs1 | 38 | 14 | 28 | 0 | 22
COc1ccc([N+](=O)[O-])cc1/C=N/NC(=O)CNC(=O)c1cccc(F)c1 | -5 | -11 | -2 | -12 | -5
COc1ccccc1N1C(=O)N(C(C)=O)C2C1Nc1ccccc1N2C (stereo not drawn) | -37 | -22 | 78* | 29 | 110*
O=C1CSC(=S)N1c1cccnc1 | 40* | 12 | 4 | 98* | 7
CCOC(=O)c1sc(=S)n(C)c1NC(=O)c1ccccc1Cl | 43* | 10 | 1 | 2 | 5
SMILES | MLLE-PAM2 inh | CRFR2-BP antag | eIF4H FP inh | PHOSPHO1 block | PABP polyA inh
CCc1noc(C)c1C(=O)N1CCN(S(=O)(=O)c2ccc(Br)cc2Cl)CC1 | 2 | -4 | / | / | /
CCOC(=O)C1CCCN(S(=O)(=O)c2ccc3c(c2)CC(C)N3C(=O)C2CC2)C1 (stereo not drawn) | 2 | 21 | 7 | 36 | 4
CC1CC2(CC(CN(C3CCCCC3)C3CCCCC3)OC2=O)C(=O)O1 (stereo not drawn) | -6 | / | / | / | /
Cc1nc2ccccc2n1CC(O)COC1CCCCC1 (stereo not drawn) | 1 | 53* | -1 | -1 | -2
O=C(NCc1ccc(/C=c2\sc3n(c2=O)CCN=3)o1)C(=O)Nc1ccccc1 | / | / | 82* | -26 | -11
CC(C)(C)OC(=O)N1CCCC1C(=O)NCCc1ccccc1 (stereo not drawn) | -152 | 17 | 6 | -75 | 52*
C/C(=N\NC(=O)c1cc(C)nc2ccccc12)c1ccco1 | 2 | -3 | -9 | 34 | -4
COc1cccc(/C=N/Nc2nc(-c3cccnc3)nc3ccccc23)c1 | 7 | 0 | ? | 16 | ?
CN(C)C(=O)C1CC(=O)OC12CCCCC2 (stereo not drawn) | 14 | 114* | -5 | 12 | 2
Cc1ccc(N2C(=O)CS/C2=C(\C(Cl)=C(Cl)Cl)[N+](=O)[O-])cc1 | -37 | 4 | 15 | 80* | 28
O=C1NC(Cc2ccccc2)c2nc3cc(Cl)ccc3c(=O)n2-c2ncccc21 (stereo not drawn) | -3 | 5 | / | / | /
CCC(Sc1nc(C)cc(C)n1)C(=O)NC1=NN=C(c2ccc(C)cc2)CS1 (stereo not drawn) | 17 | -3 | 6 | 104* | -2
CC(=O)Nc1ccc(N2C(=O)CSC2c2ccc(F)cc2)cc1 (stereo not drawn) | 5 | 0 | 98* | 1 | 73*
NS(=O)(=O)c1ccc(NC(=S)NC2CCCC2)cc1 | 6 | -14 | -7 | 81* | 12
CCc1cc(CC)c(/C=N/NC(N)=O)c(CC)c1 | -13 | -16 | 2 | -12 | -4
O=C(CSc1nc2ccc(Nc3nc(N4CCCC4)nc(N4CCCC4)n3)cc2s1)NCc1ccco1 | -30 | -13 | 5 | 18 | 2
Nn1c(SCc2ccc(F)cc2)nnc1-c1ccccn1 | 1 | -6 | 4 | 28 | -2
CCOC(=O)C1=CCC2C(=O)N(C)C(=O)C12 (stereo not drawn) | 6 | / | / | / | /
Cc1ccc(-c2n[nH]c(=S)n2Cc2ccccc2)cc1 | 4 | 9 | -4 | 100* | 11
Cc1ccc(C2/C(=C(/O)c3ccccc3)C(=O)C(=O)N2CCN2CCOCC2)o1 (stereo not drawn) | 4 | -27 | 11 | 76* | 15
COc1cccc(C(=O)CN2CCN(S(=O)(=O)c3cccc([N+](=O)[O-])c3)CC2)c1 | 16 | 15 | 2 | 4 | -8
O=C(CCc1ccccc1)Nc1c(F)cccc1F | -6 | 52* | / | / | /
COc1ccc(OC(=O)CN2C(=O)C3C4CCC(C4)C3C2=O)cc1 (stereo not drawn) | -3 | -5 | 64 | -12 | +
CC1CCCCN1C(=O)Cn1nnc(-c2cccnc2)n1 (stereo not drawn) | 49* | 8 | ? | 2 | 4
Cc1noc(C)c1S(=O)(=O)NC(=O)C1(C)CCN1C(=O)Cc1ccc(-c2ccccc2)cc1 (stereo not drawn) | -11 | / | / | / | /
Cc1ccc(NC(=S)NCc2ccccn2)cc1 | -60 | 74* | -14 | 13 | -11
O=C(CCNS(=O)(=O)c1ccc(Br)cc1)NC1CCCCC1 | 13 | -7 | 4 | 16 | -3
C=CCOc1ccc(CNc2ccc3[nH]c(=O)[nH]c3c2)cc1OC | -6 | 6 | 104* | 32 | 9.0*

Screens deposited in PubChem BioAssay by Sanford-Burnham Center for Chemical Genomics.
